The targets below were run with CN[C@@H]1C[C@H]2O[C@@](C)([C@@H]1OC)n1c3ccccc3c3c4c(c5c6ccccc6n2c5c31)C(=O)NC4 [staurosporine] (assay: log2 fold change of tryptic peptide abundance, ligand vs vehicle (limited proteolysis) (log2 ratio); higher = more trypsin-susceptible (destabilized)). Details: ligand concentration: 20 uM; sample: mouse liver crude lysate; replicate design: treated separately.

UniProt Q8R0Y8, sequence (Q8R0Y8 whole entry): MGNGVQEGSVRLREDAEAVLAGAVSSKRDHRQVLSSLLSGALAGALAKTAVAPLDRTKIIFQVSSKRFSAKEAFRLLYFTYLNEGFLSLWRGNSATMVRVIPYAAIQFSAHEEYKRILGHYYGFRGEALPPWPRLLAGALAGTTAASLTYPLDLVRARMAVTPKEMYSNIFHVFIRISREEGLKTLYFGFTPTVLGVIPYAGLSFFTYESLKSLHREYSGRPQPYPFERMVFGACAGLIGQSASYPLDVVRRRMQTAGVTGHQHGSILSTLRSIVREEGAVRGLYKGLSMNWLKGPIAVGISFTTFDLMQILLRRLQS
UniProt Q60737, sequence (Q60737 whole entry): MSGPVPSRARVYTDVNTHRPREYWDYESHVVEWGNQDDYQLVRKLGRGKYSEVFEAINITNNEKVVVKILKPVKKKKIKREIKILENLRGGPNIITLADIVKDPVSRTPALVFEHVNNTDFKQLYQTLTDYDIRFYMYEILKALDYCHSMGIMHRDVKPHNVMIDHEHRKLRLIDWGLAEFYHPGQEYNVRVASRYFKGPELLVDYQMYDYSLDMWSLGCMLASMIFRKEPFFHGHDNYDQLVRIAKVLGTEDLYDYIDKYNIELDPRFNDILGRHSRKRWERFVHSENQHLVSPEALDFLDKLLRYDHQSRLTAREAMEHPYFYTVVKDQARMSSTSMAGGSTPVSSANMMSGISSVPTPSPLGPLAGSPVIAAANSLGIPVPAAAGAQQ
UniProt Q8BW96, sequence (Q8BW96 whole entry): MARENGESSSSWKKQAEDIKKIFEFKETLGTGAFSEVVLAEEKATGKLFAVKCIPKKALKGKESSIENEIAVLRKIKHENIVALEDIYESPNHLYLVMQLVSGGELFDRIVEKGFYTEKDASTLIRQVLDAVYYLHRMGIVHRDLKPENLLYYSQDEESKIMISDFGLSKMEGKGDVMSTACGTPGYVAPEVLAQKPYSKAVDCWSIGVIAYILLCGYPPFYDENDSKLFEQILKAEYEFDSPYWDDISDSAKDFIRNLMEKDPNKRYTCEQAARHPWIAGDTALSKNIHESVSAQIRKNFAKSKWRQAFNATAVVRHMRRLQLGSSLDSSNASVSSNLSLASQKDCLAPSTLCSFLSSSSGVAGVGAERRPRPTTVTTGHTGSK
UniProt O54781, sequence (O54781 whole entry): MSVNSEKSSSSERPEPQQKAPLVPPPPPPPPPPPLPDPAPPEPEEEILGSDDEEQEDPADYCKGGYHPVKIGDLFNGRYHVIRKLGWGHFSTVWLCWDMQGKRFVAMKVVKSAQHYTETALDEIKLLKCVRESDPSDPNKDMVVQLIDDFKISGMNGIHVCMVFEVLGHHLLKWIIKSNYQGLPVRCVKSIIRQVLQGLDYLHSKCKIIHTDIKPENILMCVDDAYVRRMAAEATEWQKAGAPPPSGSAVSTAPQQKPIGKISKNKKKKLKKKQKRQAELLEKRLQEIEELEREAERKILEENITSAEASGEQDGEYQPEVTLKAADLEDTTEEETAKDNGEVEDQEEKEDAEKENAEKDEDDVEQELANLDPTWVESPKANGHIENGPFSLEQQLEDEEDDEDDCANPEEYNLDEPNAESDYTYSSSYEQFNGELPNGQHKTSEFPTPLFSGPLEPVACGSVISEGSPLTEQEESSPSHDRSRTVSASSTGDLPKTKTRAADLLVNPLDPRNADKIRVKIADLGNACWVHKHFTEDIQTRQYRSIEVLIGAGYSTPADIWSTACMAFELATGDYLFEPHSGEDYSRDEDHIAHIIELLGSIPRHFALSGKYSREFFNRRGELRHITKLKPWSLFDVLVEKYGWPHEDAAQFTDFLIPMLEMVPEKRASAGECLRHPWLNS
UniProt Q9D8V0, sequence (Q9D8V0 whole entry): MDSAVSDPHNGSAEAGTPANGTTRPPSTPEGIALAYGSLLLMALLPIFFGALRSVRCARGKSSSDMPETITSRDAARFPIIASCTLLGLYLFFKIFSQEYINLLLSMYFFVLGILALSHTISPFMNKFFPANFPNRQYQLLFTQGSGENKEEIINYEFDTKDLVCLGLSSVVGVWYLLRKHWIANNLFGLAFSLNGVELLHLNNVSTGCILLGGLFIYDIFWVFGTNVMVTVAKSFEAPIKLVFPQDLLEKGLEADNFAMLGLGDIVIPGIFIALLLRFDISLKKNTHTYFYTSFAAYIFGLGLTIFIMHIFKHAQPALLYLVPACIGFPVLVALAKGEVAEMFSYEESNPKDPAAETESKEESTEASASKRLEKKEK
UniProt Q91XD8, sequence (Q91XD8 whole entry): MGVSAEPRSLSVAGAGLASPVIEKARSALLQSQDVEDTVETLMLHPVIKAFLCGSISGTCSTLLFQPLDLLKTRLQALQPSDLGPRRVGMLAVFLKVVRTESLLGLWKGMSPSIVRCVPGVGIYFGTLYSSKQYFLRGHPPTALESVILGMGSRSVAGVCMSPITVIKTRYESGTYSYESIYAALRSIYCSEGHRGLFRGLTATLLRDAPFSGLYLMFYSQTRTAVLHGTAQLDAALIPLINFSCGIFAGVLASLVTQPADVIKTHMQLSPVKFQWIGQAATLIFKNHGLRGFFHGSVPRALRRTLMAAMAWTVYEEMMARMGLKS
UniProt P06728, sequence (P06728 whole entry): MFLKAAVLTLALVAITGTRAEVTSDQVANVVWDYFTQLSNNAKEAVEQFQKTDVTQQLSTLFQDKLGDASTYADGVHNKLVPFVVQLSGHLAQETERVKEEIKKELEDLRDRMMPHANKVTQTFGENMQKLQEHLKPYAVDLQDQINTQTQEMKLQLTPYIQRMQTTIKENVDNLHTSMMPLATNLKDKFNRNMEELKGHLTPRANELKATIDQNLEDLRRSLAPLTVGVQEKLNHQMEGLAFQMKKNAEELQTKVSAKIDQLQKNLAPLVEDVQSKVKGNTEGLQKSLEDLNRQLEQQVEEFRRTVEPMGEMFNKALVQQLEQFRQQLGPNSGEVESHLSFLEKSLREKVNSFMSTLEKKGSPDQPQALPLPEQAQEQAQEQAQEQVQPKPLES
UniProt Q8K0D0, sequence (Q8K0D0 whole entry): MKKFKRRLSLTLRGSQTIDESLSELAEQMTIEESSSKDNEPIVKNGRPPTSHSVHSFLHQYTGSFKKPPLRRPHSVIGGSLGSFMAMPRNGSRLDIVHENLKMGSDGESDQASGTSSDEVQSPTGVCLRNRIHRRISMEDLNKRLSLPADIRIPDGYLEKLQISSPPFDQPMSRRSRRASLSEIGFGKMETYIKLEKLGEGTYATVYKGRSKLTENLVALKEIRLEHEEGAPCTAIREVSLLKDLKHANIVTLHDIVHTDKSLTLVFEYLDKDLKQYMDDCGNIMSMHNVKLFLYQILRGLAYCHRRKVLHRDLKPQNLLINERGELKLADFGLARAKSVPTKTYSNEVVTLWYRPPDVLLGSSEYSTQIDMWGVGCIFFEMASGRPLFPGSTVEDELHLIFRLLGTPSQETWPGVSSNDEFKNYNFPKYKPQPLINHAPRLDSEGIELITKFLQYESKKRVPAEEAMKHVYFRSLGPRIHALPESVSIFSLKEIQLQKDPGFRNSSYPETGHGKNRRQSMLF
UniProt Q61694, sequence (Q61694 whole entry): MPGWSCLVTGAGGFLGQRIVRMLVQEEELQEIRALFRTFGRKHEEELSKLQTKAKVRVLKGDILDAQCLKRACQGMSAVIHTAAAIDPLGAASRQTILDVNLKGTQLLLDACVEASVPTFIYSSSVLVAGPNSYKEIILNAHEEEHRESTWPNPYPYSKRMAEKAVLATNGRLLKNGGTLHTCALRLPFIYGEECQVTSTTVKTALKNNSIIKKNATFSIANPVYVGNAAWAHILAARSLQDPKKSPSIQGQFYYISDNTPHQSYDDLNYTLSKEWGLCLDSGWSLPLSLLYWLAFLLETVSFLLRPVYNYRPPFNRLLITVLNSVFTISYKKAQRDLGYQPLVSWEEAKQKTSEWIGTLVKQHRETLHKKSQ
UniProt Q61335, sequence (Q61335 whole entry): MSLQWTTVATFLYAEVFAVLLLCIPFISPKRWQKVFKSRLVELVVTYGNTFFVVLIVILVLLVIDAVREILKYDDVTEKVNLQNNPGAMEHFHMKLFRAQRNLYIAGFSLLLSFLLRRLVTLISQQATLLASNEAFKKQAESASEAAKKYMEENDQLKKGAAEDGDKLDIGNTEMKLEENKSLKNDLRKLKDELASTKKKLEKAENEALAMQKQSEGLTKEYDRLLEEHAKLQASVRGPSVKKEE
UniProt P30681, sequence (P30681 whole entry): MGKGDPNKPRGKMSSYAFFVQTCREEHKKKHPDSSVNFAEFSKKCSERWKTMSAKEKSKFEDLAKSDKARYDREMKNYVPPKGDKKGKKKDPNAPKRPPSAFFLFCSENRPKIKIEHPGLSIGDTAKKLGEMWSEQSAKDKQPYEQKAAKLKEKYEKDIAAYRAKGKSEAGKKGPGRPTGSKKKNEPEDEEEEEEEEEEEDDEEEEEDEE
UniProt O35495, sequence (O35495 whole entry): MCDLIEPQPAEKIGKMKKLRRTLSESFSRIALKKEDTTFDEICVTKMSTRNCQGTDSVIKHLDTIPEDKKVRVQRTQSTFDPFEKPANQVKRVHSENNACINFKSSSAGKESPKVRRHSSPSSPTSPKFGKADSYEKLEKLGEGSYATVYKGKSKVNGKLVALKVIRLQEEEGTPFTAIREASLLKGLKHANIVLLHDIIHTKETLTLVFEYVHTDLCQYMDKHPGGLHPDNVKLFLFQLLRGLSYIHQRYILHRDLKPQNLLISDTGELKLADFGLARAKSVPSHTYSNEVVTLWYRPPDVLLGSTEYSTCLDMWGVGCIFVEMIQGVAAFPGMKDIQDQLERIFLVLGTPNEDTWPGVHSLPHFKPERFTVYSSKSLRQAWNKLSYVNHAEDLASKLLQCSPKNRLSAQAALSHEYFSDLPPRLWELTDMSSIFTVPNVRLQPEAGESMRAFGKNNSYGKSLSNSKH
UniProt Q66GT5, sequence (Q66GT5 whole entry): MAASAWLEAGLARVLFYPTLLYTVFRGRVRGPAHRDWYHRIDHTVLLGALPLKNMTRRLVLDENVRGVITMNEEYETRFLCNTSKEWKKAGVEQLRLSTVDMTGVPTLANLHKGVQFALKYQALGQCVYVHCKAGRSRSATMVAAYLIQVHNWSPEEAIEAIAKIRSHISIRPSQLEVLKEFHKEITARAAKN

Q: With “UniProt Q60855 (peptide sequence: DLKPENILVDRDFHIK, peptide start residue: 138)” as the target, how does the log2 fold change read?
A: Its log2 fold change is 1.33.

Q: With “UniProt Q8C878 (peptide sequence: LPEHCIEYVR, peptide start residue: 245)” as the target, how does the log2 fold change read?
A: The log2 fold change was 0.505.

Q: Which log2 fold change does the source give for “UniProt Q9D8V0 (peptide sequence: SSSDMPETITSR, peptide start residue: 62)” here?
A: Its log2 fold change is -1.22.

Q: Which log2 fold change does the source give for “UniProt Q91XD8 (peptide sequence: LQALQPSDLGPR, peptide start residue: 75)” here?
A: The log2 fold change was -0.916.

Q: For “UniProt Q66GT5 (peptide sequence: IDHTVLLGALPLK, peptide start residue: 41)”, which log2 fold change is on record?
A: The log2 fold change was 0.379.

Q: How did the log2 fold change turn out when “UniProt Q8R0Y8 (peptide sequence: MQTAGVTGHQHGSILSTLR, peptide start residue: 254)” was run?
A: The log2 fold change was 0.401.

Q: For “UniProt P06728 (peptide sequence: LQLTPYIQR, peptide start residue: 155)”, which log2 fold change is on record?
A: The log2 fold change was 0.346.

Q: For “UniProt O54781 (peptide sequence: HFTEDIQTR, peptide start residue: 500)”, which log2 fold change is on record?
A: Its log2 fold change is -1.82.

Q: “UniProt P14685 (peptide sequence: ISLADIAQK, peptide start residue: 413)” was tested. Which log2 fold change did it give?
A: The log2 fold change was -0.355.

Q: Which log2 fold change does the source give for “UniProt Q61694 (peptide sequence: EIILNAHEEEHR, peptide start residue: 136)” here?
A: Its log2 fold change is -0.448.

Q: How did the log2 fold change turn out when “UniProt Q8BGS7 (peptide sequence: LFQLPTPPLSR, peptide start residue: 35)” was run?
A: The log2 fold change was 0.348.

Q: How did the log2 fold change turn out when “UniProt P05132 (peptide sequence: CGKEFTEF, peptide start residue: 344)” was run?
A: The log2 fold change was 2.36.

Q: Which log2 fold change does the source give for “UniProt Q9JK48 (peptide sequence: NFIEGDYK, peptide start residue: 149)” here?
A: Its log2 fold change is 0.247.

Q: Which log2 fold change does the source give for “UniProt Q05020 (peptide sequence: TYPISMDEK, peptide start residue: 59)” here?
A: The log2 fold change was 0.537.

Q: How did the log2 fold change turn out when “UniProt Q60737 (peptide sequence: VYTDVNTHRPR, peptide start residue: 11)” was run?
A: The log2 fold change was 0.264.

Q: With “UniProt O54909 (peptide sequence: YLASYLKR, peptide start residue: 242)” as the target, how does the log2 fold change read?
A: The log2 fold change was -1.31.

Q: With “UniProt Q61335 (peptide sequence: QAESASEAAK, peptide start residue: 139)” as the target, how does the log2 fold change read?
A: The log2 fold change was 0.352.

Q: “UniProt Q8K0D0 (peptide sequence: SKLTENLVALK, peptide start residue: 140)” was tested. Which log2 fold change did it give?
A: The log2 fold change was -2.51.

Q: How did the log2 fold change turn out when “UniProt P30681 (peptide sequence: MSSYAFFVQTCREEHK, peptide start residue: 13)” was run?
A: The log2 fold change was -0.185.

Q: How did the log2 fold change turn out when “UniProt Q3UTQ8 (peptide sequence: DIKPENLLISHNDVLK, peptide start residue: 135)” was run?
A: Its log2 fold change is -1.56.

Q: How did the log2 fold change turn out when “UniProt O35493 (peptide sequence: ILGPIPAHMIQK, peptide start residue: 392)” was run?
A: The log2 fold change was -2.87.

Q: How did the log2 fold change turn out when “UniProt P50285 (peptide sequence: TQLREPVLNDELPGR, peptide start residue: 277)” was run?
A: Its log2 fold change is 0.327.

Q: For “UniProt Q8BTW9 (peptide sequence: SYLDNFIK, peptide start residue: 321)”, which log2 fold change is on record?
A: The log2 fold change was -1.86.

Q: With “UniProt Q8C5L7 (peptide sequence: NGAQIAEGFR, peptide start residue: 267)” as the target, how does the log2 fold change read?
A: The log2 fold change was 0.659.

Q: How did the log2 fold change turn out when “UniProt P30561 (peptide sequence: HKLDFTPIGCDAK, peptide start residue: 285)” was run?
A: The log2 fold change was -1.1.

Q: Which log2 fold change does the source give for “UniProt Q61037 (peptide sequence: DFVPYITK, peptide start residue: 907)” here?
A: Its log2 fold change is -0.612.

Q: For “UniProt Q9CQE1 (peptide sequence: HWSHEDPR, peptide start residue: 211)”, which log2 fold change is on record?
A: Its log2 fold change is -0.522.

Q: “UniProt O35495 (peptide sequence: LADFGLAR, peptide start residue: 853)” was tested. Which log2 fold change did it give?
A: The log2 fold change was -1.69.

Q: How did the log2 fold change turn out when “UniProt Q9JHU4 (peptide sequence: SNLPDNLK, peptide start residue: 2024)” was run?
A: The log2 fold change was 0.261.

Q: For “UniProt Q61083 (peptide sequence: LLGQGAFGR, peptide start residue: 361)”, which log2 fold change is on record?
A: Its log2 fold change is -1.9.

Q: “UniProt O70579 (peptide sequence: NVLSLLHQR, peptide start residue: 249)” was tested. Which log2 fold change did it give?
A: Its log2 fold change is 0.904.

Q: Which log2 fold change does the source give for “UniProt Q91WL5 (peptide sequence: GLLMLDGQTWFQHR, peptide start residue: 128)” here?
A: The log2 fold change was 0.409.

Q: “UniProt Q9CR62 (peptide sequence: NGLDVLLK, peptide start residue: 261)” was tested. Which log2 fold change did it give?
A: Its log2 fold change is 0.377.

Q: With “UniProt O35469 (peptide sequence: QTILDVNLK, peptide start residue: 95)” as the target, how does the log2 fold change read?
A: The log2 fold change was -0.227.

Q: How did the log2 fold change turn out when “UniProt Q03963 (peptide sequence: DLKPGNIFLVDER, peptide start residue: 376)” was run?
A: Its log2 fold change is -1.55.

Q: How did the log2 fold change turn out when “UniProt Q8BW96 (peptide sequence: IMISDFGLSK, peptide start residue: 161)” was run?
A: The log2 fold change was -1.32.

Q: With “UniProt Q99PV0 (peptide sequence: VESHFDLELR, peptide start residue: 677)” as the target, how does the log2 fold change read?
A: Its log2 fold change is 0.478.

Reference: the supplement of paper PMC12819154, “High-throughput peptide-centric local stability assay extends protein–ligand identification to membrane proteins, tissues and bacteria” (Nature Structural & Molecular Biology, 2025)
